Among the data in PMC7862700, “An all-to-all approach to the identification of sequence-specific readers for epigenetic DNA modifications on cytosine” are binding signal values, retold here.

Common to all, as to experiment: DAPPL (digital affinity profiling via proximity ligation, sequencing); 10 mM Tris-HCl pH 7.5, 50 mM NaCl, 1 mM DTT, 4% glycerol, room temperature, 30 min; GST-TFs on glutathione beads, 16-mer random dsDNA library, 0.1% formaldehyde crosslink after washing; high values mean tight binding
The target of test [1] is T1, FEV (Homo sapiens, UniProt Q99581 1-238).
T1 sequence: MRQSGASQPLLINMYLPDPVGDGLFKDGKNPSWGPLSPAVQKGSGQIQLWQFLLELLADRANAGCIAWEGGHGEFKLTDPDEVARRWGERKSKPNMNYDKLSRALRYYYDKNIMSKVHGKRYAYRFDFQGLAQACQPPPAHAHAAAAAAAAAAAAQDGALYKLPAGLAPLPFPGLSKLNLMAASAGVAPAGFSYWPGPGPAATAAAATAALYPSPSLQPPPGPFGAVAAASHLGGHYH
The following applies: protein: recombinant; tags: N-terminal GST; dsDNA, one strand shown. In outline: (§1)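 Pools of DNA-barcoded human transcription factors, expressed in yeast as GST fusions on glutathione beads and combined with a tag-only sample, were incubated with 200 nmole of a 16-mer random double-stranded DNA library. Incubation took 30 min at room temperature in Tris/NaCl/DTT/glycerol buffer and was followed by washing, 0.1% formaldehyde crosslinking, proximity ligation (BsaI/T4 ligase, 1 h, 37 °C), PCR amplification and sequencing on an Illumina NextSeq500. Binding signal is the ratio of a hexamer's read frequency for a factor to its frequency for the tag-only sample.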

Test [2] concerns the target ETV5 (Homo sapiens, UniProt P41161 1-510). The conditions noted are these: protein: recombinant; tags: N-terminal GST; dsDNA, one strand shown. In short, it runs like this: as §1
Test [3] has as its target HSF1 (Homo sapiens, UniProt Q00613 1-529). The following applies: protein: recombinant; tags: N-terminal GST; chain copies: 3; dsDNA, one strand shown. In short, it runs like this: as §1
The target of test [4] is T2, SPIC (Homo sapiens, UniProt Q8N5J4 1-248).
T2 sequence: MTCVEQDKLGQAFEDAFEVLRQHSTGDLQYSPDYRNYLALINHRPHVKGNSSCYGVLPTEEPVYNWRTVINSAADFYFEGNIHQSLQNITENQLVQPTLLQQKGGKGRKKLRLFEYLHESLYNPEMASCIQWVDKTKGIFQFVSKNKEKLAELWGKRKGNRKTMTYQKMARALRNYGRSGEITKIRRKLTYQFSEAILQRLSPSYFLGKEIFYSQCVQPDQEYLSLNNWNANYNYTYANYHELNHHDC
The following applies: protein: recombinant; tags: N-terminal GST; dsDNA, one strand shown. In short, it runs like this:
as §1

Test [5] concerns the target ELF4 (Homo sapiens, UniProt Q99607 1-663). The conditions noted are these: protein: recombinant; tags: N-terminal GST; dsDNA, one strand shown. In outline:
as §1

Test [6] deals with T3, ELK4 (Homo sapiens, UniProt P28324-2 1-405).
T3 sequence: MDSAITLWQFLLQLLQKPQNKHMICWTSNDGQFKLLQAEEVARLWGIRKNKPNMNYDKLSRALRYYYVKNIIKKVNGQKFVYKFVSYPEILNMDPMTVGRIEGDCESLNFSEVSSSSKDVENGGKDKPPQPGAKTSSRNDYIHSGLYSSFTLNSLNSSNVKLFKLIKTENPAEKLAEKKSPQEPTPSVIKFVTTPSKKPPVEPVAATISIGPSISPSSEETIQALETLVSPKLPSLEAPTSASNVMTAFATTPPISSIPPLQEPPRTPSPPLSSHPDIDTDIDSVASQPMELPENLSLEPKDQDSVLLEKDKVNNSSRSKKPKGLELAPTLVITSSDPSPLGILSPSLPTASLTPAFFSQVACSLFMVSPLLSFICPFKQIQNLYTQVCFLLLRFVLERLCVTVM
The following applies: protein: recombinant; tags: N-terminal GST; dsDNA, one strand shown. In outline:
as §1

The target in test [7] is T4, ETV2 (Homo sapiens, UniProt O00321 1-342).
T4 sequence: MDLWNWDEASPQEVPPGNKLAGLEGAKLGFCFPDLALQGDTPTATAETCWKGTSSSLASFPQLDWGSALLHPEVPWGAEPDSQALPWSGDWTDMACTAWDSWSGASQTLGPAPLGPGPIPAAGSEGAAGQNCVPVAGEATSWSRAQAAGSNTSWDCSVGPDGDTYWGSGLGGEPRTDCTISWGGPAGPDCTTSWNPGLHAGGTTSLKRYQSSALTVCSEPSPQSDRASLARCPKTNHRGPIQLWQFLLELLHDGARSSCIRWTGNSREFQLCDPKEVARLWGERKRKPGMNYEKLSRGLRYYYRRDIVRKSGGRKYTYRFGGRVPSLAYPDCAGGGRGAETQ
The following applies: protein: recombinant; tags: N-terminal GST; dsDNA, one strand shown. In short, it runs like this: as §1

In test [8] the target is T5, ELF3 (Homo sapiens, UniProt P78545 1-371).
T5 sequence: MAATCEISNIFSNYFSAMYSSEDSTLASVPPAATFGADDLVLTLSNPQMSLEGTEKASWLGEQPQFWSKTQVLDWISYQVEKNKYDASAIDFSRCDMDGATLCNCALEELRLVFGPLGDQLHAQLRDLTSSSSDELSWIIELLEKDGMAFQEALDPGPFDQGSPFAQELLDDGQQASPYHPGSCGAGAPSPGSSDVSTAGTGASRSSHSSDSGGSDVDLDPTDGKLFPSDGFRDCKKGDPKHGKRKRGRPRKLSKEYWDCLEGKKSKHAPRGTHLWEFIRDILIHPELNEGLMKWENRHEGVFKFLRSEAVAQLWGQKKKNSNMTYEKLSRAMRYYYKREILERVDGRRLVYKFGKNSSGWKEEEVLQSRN
The conditions noted are these: protein: recombinant; tags: N-terminal GST; dsDNA, one strand shown. In short, it runs like this: as §1

Test [9] addresses CRX (Homo sapiens, UniProt O43186 1-299). The following applies: protein: recombinant; tags: N-terminal GST; dsDNA, one strand shown. In outline:
as §1

Test [10] deals with ETV1 (Homo sapiens, UniProt P50549 1-477). The following applies: protein: recombinant; tags: N-terminal GST; dsDNA, one strand shown. In outline: as §1
ETV1, sequence (P50549 whole entry): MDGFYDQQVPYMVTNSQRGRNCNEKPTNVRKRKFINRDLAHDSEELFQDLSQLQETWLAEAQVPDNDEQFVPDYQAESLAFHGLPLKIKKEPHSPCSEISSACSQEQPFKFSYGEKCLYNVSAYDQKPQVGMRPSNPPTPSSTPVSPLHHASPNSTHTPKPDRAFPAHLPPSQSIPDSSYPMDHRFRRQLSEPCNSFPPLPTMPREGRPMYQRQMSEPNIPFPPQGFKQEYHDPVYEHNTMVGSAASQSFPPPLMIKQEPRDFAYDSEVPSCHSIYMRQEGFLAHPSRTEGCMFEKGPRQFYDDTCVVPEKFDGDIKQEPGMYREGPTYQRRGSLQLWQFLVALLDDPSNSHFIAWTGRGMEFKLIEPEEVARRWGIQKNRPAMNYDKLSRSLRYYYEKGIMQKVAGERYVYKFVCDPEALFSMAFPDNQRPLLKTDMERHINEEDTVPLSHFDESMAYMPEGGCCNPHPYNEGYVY
The target of test [11] is T6, ERF (Homo sapiens, UniProt P50548 1-548).
T6 sequence: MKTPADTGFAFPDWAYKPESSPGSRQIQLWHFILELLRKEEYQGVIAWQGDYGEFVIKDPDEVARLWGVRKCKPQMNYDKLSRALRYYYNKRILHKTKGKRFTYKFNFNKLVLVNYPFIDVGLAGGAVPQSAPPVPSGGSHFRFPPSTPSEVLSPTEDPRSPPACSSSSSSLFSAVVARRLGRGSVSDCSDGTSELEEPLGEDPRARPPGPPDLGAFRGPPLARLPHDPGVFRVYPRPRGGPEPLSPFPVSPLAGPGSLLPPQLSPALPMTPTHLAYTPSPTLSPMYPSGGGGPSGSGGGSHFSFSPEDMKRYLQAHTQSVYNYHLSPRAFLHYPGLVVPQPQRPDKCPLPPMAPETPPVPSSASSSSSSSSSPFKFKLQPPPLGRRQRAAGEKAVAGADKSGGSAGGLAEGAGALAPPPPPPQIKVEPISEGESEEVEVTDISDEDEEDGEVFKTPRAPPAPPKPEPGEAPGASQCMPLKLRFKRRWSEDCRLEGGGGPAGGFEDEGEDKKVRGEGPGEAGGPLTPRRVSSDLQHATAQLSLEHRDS
The conditions noted are these: protein: recombinant; tags: N-terminal GST; dsDNA, one strand shown. In outline:
as §1

Test [12] has as its target T7, ETV3L (Homo sapiens, UniProt Q6ZN32 1-361).
T7 sequence: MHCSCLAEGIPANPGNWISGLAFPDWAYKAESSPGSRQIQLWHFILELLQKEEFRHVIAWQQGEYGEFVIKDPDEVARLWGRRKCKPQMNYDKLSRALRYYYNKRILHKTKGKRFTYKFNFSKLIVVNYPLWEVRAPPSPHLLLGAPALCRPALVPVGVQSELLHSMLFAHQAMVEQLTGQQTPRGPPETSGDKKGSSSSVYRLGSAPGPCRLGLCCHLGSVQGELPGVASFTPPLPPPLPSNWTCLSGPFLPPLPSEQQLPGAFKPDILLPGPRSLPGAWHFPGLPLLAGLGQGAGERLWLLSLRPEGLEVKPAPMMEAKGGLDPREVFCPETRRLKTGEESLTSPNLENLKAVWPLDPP
The conditions noted are these: protein: recombinant; tags: N-terminal GST; dsDNA, one strand shown. In outline:
as §1

The target of test [13] is T8, ETS2 (Homo sapiens, UniProt P15036 1-469).
T8 sequence: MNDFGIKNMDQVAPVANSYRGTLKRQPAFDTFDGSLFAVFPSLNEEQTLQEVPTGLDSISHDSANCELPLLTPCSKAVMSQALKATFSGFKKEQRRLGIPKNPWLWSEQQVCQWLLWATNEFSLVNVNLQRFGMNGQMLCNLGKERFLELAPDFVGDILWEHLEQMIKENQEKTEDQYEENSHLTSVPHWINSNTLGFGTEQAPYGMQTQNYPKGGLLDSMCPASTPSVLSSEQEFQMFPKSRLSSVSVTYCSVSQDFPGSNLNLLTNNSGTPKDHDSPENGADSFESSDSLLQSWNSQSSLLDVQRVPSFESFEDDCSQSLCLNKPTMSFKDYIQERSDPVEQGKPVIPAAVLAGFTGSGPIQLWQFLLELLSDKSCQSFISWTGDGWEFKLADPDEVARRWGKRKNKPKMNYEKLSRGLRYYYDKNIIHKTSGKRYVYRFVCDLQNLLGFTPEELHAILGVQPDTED
The conditions noted are these: protein: recombinant; tags: N-terminal GST; dsDNA, one strand shown. In short, it runs like this:
as §1

Test [14] has as its target T9, SPDEF (Homo sapiens, UniProt O95238 1-335).
T9 sequence: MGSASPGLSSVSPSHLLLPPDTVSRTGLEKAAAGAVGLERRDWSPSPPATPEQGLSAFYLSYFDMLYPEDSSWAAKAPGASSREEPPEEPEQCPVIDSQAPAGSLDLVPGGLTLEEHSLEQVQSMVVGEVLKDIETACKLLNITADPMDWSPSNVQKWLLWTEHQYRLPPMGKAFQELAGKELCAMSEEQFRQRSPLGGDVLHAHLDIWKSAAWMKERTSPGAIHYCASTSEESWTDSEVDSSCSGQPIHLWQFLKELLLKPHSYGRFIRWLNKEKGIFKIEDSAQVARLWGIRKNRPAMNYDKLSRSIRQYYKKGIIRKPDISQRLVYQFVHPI
The following applies: protein: recombinant; tags: N-terminal GST; dsDNA, one strand shown. In outline: as §1

Test [15] deals with T10, ETV7 (Homo sapiens, UniProt Q9Y603 1-341).
T10 sequence: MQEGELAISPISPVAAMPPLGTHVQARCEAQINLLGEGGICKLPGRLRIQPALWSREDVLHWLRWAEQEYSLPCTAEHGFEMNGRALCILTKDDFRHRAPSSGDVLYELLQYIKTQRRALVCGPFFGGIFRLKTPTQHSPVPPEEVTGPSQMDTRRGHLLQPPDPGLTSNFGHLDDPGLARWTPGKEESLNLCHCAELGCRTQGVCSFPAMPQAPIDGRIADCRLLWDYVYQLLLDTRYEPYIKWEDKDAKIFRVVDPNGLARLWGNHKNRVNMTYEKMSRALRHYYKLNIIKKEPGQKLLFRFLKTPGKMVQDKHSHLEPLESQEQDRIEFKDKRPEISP
The following applies: protein: recombinant; tags: N-terminal GST; dsDNA, one strand shown. In outline: as §1

Test [16] concerns the target T11, ELF5 (Homo sapiens, UniProt Q9UKW6-2 1-255).
T11 sequence: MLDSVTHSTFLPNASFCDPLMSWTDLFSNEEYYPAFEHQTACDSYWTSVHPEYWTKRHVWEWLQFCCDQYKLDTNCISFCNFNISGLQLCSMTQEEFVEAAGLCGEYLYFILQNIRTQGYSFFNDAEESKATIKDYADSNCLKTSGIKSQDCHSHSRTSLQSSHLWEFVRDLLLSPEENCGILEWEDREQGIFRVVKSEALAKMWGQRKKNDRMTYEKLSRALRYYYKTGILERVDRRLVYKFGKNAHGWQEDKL
The conditions noted are these: protein: recombinant; tags: N-terminal GST; dsDNA, one strand shown. In short, it runs like this: as §1

The target in test [17] is T12, ETV3 (Homo sapiens, UniProt P41162-2 1-143).
T12 sequence: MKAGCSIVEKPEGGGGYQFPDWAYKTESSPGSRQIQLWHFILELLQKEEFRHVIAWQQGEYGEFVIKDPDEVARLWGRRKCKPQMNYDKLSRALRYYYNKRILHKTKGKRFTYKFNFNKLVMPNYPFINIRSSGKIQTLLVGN
The conditions noted are these: protein: recombinant; tags: N-terminal GST; dsDNA, one strand shown. In outline: as §1

Test [18] has as its target ETV6 (Homo sapiens, UniProt P41212 1-452). The following applies: protein: recombinant; tags: N-terminal GST; dsDNA, one strand shown. In short, it runs like this: as §1

ETV6, sequence (P41212 whole entry): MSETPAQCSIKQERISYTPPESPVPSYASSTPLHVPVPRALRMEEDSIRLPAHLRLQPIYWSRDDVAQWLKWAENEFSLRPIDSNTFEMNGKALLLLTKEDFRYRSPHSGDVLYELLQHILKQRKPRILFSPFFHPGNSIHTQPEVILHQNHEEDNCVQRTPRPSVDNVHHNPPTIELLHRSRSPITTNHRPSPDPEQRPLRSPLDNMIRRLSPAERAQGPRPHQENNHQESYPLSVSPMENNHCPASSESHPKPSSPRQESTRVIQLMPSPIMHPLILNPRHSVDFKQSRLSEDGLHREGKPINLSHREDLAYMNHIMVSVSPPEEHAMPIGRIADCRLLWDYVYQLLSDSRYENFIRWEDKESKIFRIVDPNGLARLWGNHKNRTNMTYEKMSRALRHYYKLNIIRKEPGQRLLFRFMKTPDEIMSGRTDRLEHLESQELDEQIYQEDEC
HSF1, sequence (Q00613 whole entry): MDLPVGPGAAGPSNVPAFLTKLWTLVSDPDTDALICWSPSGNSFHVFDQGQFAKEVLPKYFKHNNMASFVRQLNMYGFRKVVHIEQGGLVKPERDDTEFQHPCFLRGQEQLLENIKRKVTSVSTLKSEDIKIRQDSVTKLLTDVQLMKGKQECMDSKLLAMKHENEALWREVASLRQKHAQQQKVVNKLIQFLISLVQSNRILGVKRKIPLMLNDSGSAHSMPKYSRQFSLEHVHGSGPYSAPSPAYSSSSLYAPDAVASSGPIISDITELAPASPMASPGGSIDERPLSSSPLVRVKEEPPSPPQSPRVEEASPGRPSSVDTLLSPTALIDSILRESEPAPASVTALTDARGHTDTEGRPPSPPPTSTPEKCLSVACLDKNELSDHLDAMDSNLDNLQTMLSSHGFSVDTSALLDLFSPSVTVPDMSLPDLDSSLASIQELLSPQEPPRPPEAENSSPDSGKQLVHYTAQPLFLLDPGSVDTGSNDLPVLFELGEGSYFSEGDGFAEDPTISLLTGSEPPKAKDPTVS
CRX, sequence (O43186 whole entry): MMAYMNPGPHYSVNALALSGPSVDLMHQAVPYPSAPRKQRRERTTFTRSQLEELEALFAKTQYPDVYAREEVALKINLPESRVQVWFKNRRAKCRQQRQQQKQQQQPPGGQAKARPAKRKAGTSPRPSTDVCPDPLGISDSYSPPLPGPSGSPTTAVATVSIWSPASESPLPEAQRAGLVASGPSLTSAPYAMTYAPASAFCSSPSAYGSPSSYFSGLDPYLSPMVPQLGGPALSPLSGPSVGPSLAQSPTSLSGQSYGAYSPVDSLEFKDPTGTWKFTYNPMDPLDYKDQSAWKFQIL
ELF4, sequence (Q99607 whole entry): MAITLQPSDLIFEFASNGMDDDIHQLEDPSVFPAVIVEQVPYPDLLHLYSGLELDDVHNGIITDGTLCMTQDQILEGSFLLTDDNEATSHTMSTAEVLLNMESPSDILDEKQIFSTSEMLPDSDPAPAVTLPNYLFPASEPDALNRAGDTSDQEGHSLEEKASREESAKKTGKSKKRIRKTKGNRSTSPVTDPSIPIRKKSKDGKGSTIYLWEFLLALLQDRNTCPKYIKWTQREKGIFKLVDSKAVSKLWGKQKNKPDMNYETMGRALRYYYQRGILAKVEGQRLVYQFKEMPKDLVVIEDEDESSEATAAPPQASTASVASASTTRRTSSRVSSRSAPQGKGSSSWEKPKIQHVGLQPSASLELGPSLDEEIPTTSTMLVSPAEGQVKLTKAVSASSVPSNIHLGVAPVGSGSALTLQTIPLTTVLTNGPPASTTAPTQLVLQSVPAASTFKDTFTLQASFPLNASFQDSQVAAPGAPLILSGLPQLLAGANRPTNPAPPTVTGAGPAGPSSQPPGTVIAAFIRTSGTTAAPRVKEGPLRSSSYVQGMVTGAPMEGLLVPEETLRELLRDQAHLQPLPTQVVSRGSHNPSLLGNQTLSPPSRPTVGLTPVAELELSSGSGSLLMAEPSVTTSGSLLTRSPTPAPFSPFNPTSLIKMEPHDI
ETV5, sequence (P41161 whole entry): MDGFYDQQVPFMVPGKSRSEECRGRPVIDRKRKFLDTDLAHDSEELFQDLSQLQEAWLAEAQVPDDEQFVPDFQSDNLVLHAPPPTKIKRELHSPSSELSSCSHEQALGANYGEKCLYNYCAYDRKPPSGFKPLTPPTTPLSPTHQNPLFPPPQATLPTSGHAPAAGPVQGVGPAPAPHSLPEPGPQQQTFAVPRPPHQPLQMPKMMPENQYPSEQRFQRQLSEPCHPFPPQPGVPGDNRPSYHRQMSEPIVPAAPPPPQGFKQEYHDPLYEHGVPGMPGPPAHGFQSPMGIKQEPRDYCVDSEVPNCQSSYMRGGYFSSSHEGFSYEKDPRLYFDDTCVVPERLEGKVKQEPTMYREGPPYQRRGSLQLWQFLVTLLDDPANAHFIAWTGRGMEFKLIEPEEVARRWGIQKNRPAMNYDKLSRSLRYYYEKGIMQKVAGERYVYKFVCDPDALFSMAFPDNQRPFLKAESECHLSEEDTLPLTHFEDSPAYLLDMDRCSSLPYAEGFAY

Consider ATGAGC, for which the binding signal in test [1] was 1.24 fold enrichment (6-mer frequency, TF over GST control); in test [2], 1.23 fold enrichment (6-mer frequency, TF over GST control); in [3], 1.13 fold enrichment (6-mer frequency, TF over GST control); in test [4] it was 1.29 fold enrichment (6-mer frequency, TF over GST control); in [5], 1.29 fold enrichment (6-mer frequency, TF over GST control); in test [6], 1.26 fold enrichment (6-mer frequency, TF over GST control). Moreover, the binding signal in [7] was 1.3 fold enrichment (6-mer frequency, TF over GST control); in [8], 1.35 fold enrichment (6-mer frequency, TF over GST control); in test [9], 1.31 fold enrichment (6-mer frequency, TF over GST control); in test [10], 1.14 fold enrichment (6-mer frequency, TF over GST control); in test [11], 1.29 fold enrichment (6-mer frequency, TF over GST control); in test [12] it was 1.14 fold enrichment (6-mer frequency, TF over GST control). For the same sequence, the binding signal in test [13] was 1.26 fold enrichment (6-mer frequency, TF over GST control); in test [14], 1.12 fold enrichment (6-mer frequency, TF over GST control); in [15] it was 1.15 fold enrichment (6-mer frequency, TF over GST control); in test [16] it was 1.12 fold enrichment (6-mer frequency, TF over GST control); in test [17], 1.34 fold enrichment (6-mer frequency, TF over GST control); in [18], 1.24 fold enrichment (6-mer frequency, TF over GST control).
